Reference: PubChem BioAssay AID504848 (National Center for Advancing Translational Sciences (NCATS), 2011)
About 1,400 (61%) of roughly 2,300 compounds were called active. Inconclusive results (about 29%) are left out. Calls follow the shape of the dose curve; as a rule, active = well fitted inhibition curve with a large enough effect; inconclusive = small, poorly fitted or top-dose-only effect, or effect the other way; inactive = no such curve, though single readings can be large or run the other way. The set was probably picked from earlier hits. This is one part of the list.

Assay: Confirmation screen for delayed death inhibitors of the malarial parasite plastid, 96 hour incubation; also: nearly all actives have a fitted effect of over 60% in size
Details: P. falciparum luciferase growth in erythrocytes; series mostly up to 28.7 µM
Method in brief: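 Two-generation (96 h, 37 C) exposure of P. falciparum carrying an integrated firefly luciferase reporter in erythrocytes, 0.1% parasitemia and 2% hematocrit final, Albumax-supplemented RPMI. Luminescence decrease measures growth inhibition.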
Potency is read from the fitted curve at half-maximal effect.

SMILES	Potency
O=C(CNC(=O)C1CCCCC1)OC(C(=O)c1ccccc1)c1ccccc1 (stereo not given)	15.8 µM (active)
COc1cc(/C=C2\COC/C(=C\c3cc(OC)c(OC)c(OC)c3)C2=O)cc(OC)c1OC	2.51 µM (active)
COc1ccc(C(=O)NC2CCCc3c2cnn3-c2cccc(C)c2C)o1 (stereo not given)	12.6 µM (active)
CN1CCN(c2ccccc2NC(=O)c2cccc(OCc3ccccc3)c2)CC1	1.78 µM (active)
CC(=O)/C(C#N)=C1\NC(=O)C(Cc2cc(Cl)ccc2Cl)S1 (stereo not given)	14.1 µM (active)
O=C(c1cccs1)N1N=C(c2ccccc2)CC1c1ccccc1O (stereo not given)	2.82 µM (active)
COc1ccc(N2CCc3c(C)nc4c(OC)cc(OC)cc4c32)c(OC)c1	5.01 µM (active)
C[C@H]1[C@@H](OC(=O)CCC(=O)O)OC2OC3(C)CC[C@H]4[C@H](C)CC[C@@H]1[C@@]24OO3 (stereo not given in full)	0.0355 µM (active)
COc1cccc(/C=N/NC(=O)c2nc(-c3ccccc3)cc(-c3ccccc3)n2)c1O	7.94 µM (active)
COc1ccc(OC)c(C2=CC(=O)C[C@H](c3ccc4c(c3)OCO4)C2)c1	12.6 µM (active)
COc1ccc(NC(=O)CSc2ccc(-c3ccco3)nn2)c(OC)c1	11.2 µM (active)
COc1ccccc1N1CC(O)=C(c2nc3ccccc3s2)C1=N	11.2 µM (active)
O=C(c1ccccc1)c1nn(-c2ccc(Cl)cc2)c(=O)cc1C(F)(F)F	12.6 µM (active)
COc1ccc(CCNc2cc(C)nc3c(-c4ccc(Cl)cc4)c(C)nn23)cc1OC	11.2 µM (active)
Fc1ccc2cnc(-c3ccccc3)c(-c3ccc(C(F)(F)F)cc3)c2c1	14.1 µM (active)
CC(C)C[C@H](NC(=O)c1[nH]cnc1C(=O)Nc1ccc(CNC(=O)OC(C)(C)C)cc1)C(=O)OC(C)(C)C	4.47 µM (active)
CC(C)(C)c1cc(C(=O)NNc2cccc(Cl)c2)n(Cc2ccccc2)n1	10 µM (active)
O=C(Nn1c(-c2ccccc2)nc2ccccc2c1=O)c1ccco1	inactive
CCCc1nnc(NC(=O)CCC(=O)N2CCN(Cc3ccc(Cl)cc3)CC2)s1	11.2 µM (active)
Cn1nc(CC(=O)Nc2ncc(Br)s2)c2ccccc2c1=O	7.94 µM (active)
CN(c1ccccc1)S(=O)(=O)c1cc(C(=O)N2CCN(c3ncccn3)CC2)ccc1Cl	8.91 µM (active)
CC1(C)N=C(N)N=C(N)N1c1ccc(OCCCOc2ccccc2)c(Cl)c1	11.2 µM (active)

SMILES	Potency
COc1cc(CN2CCN(S(=O)(=O)c3ccccc3)CC2)cc(OC)c1OC	2.24 µM (active)
CC(C)C(=O)N1CCN(c2ccc(NC(=O)c3ccc([N+](=O)[O-])o3)cc2)CC1	4.47 µM (active)
CC1CN(c2nc(-c3ccc(Br)cc3)nnc2-c2ccccc2)CC(C)N1 (stereo not given)	2.82 µM (active)
CCN(CC)Cc1cc2[nH]c3c4ccc(Cl)cc4ncc3c2cc1OC	0.199 µM (active)
Cc1nn(C(C)C(=O)NCCCc2ccccc2)c(=O)c2nn(-c3ccccc3)c(C)c12 (stereo not given)	12.6 µM (active)
Cc1ccc2cc3cc(C(=O)NCCCN4CCCC4=O)oc3nc2c1	1 µM (active)
CCOc1ccc(N(C(=O)c2snc(C(N)=O)c2N)C(C(=O)NCC2CCCO2)c2c[nH]c3ccccc23)cc1 (stereo not given)	2.82 µM (active)
O=C1/C(=C/c2ccc(Cl)cc2)SC(=S)N1CCC(=O)N1CCCCC1CCO (stereo not given)	12.6 µM (active)
CCN(CC)CCn1c(SCC(=O)NCc2ccccc2)nc2c(sc3ccccc32)c1=O	5.01 µM (active)
C=CCNC(=O)c1onc(CSc2ccc(F)c(F)c2)c1C(=O)O	inactive
Cc1cc2nc3c(=O)[nH]c(=S)[nH]c3nc2cc1NC(=O)C(F)(F)F	14.1 µM (active)
CCn1c(SCC(=O)Nc2ccc(C)cc2)nc2sc3c(c2c1=O)CCN(C)C3	0.708 µM (active)
O=C(/C=C/c1ccncc1)c1ccc2c(c1)OCCO2	12.6 µM (active)
O=C(NCc1cccnc1)c1ccc(NS(=O)(=O)c2ccccc2)cc1	7.08 µM (active)
C=CCNC(=O)c1onc(CSc2cccc3ccccc23)c1C(=O)O	inactive
COc1cccc(NC(=O)[C@H](Cc2c[nH]c3ccccc23)NC(=O)[C@@H]2Cc3ccccc3CN2)c1	12.6 µM (active)
CCCCn1c(C2CCCCC2)nc2cc3[nH]c(=O)c(C(C)C)nc3cc21	11.2 µM (active)
Cc1ccc(C(=O)C[n+]2ccccc2C)cc1[N+](=O)[O-]	11.2 µM (active)
CC1=Nc2cc(C(=O)N3CCCC3)ccc2Sc2c(C)ccc(C)c21	3.16 µM (active)
CC1(CCc2ccc3c(c2)OCO3)NCCc2c1[nH]c1ccccc21 (stereo not given)	7.08 µM (active)
Cc1nn(C)c(C)c1C(C)NC(=O)c1ccc(OC2CCN(Cc3ccccn3)CC2)cc1 (stereo not given)	inactive
COc1ccc(CN2C(=O)c3ccccc3C2C(=O)NC2CCC(C)CC2)c(OC)c1 (stereo not given)	7.08 µM (active)

SMILES	Potency
C=CCNC(=O)c1cnc2n(c1=O)CCS2	inactive
CC1CN(C(=O)N2c3ccccc3Sc3ccccc32)CC(C)O1 (stereo not given)	10 µM (active)
CCOc1cc(/C=C2/C(=O)ON=C2C)ccc1OCc1ccccc1	inactive
O=C(c1ccc(S(=O)(=O)Cc2ccccc2Cl)c([N+](=O)[O-])c1)N1CCOCC1	3.98 µM (active)
COc1ccc2cc3[n+](cc2c1OC)CCc1cc2c(cc1-3)OCO2	0.501 µM (active)
COc1ccc(CSC2=NCCN2)cc1Br	12.6 µM (active)
CCOC(=O)c1cnc2ccccc2c1NCCc1ccc(OC)c(OC)c1	5.01 µM (active)
Cc1ccc(-n2ncc3c2CC(C)(C)CC3NC(=O)c2c(C)noc2C)cc1 (stereo not given)	12.6 µM (active)
Cc1ccc(C)c(-c2nnc(OCC(=O)Nc3cc(C)on3)c3ccccc23)c1	12.6 µM (active)
Cc1cccc(/C=C/C(=O)c2ccc(NC3=NCCCS3)cc2)c1	11.2 µM (active)
Cc1ccc(-c2csc(SCC(=O)c3c(N)n(C4CC4)c(=O)[nH]c3=O)n2)cc1	inactive
Cc1ccc(C(=O)Nc2ccccc2SCC2CSc3nc4ccccc4c(=O)n32)cc1 (stereo not given)	10 µM (active)
Cc1cccc(CCNC(=O)CNS(=O)(=O)c2ccc3nc(C)sc3c2)c1	1.58 µM (active)
Cc1onc(-c2c(Cl)cccc2Cl)c1C(=O)N=C(N)N1CC(C)OC(C)C1 (stereo not given)	7.08 µM (active)
O=C(COc1cccc2ccccc12)Nc1ccc(Cl)cc1C(=O)O	inactive
Nc1ccccc1SSc1ccccc1N	7.94 µM (active)
Cc1cc(Sc2nnc(N)s2)c2ccccc2n1	5.62 µM (active)
Cc1ccc(S(=O)(=O)Nc2cccc3cccnc23)cc1	5.62 µM (active)
COC(=O)/C(=C\c1cc(OC)c(OC)c(OC)c1)c1nc2ccccc2[nH]1	11.2 µM (active)
CCCc1c(CC)c(=N)c2ccccc2n1C	0.0316 µM (active)
CCOC(=O)C1=C(C)NC(C)=C(C(=O)OCC)C1c1cc(N)ccc1OC(F)F	5.62 µM (active)
